Experimental data reported in PubChem BioAssay AID1347416 (National Center for Advancing Translational Sciences (NCATS), 2020).
About 1,600 (39%) of roughly 4,100 compounds were called active. Roughly 25% stayed inconclusive and do not appear here. Calls follow the shape of the dose curve; as a rule, active = well fitted inhibition curve with a large enough effect; inconclusive = small, poorly fitted or top-dose-only effect; inactive = no such curve, though single readings can be large or run the other way. The list shows a part of the results.

Assay: qHTS Validation assay for Inhibitors of Plasmodium falciparum Dd2 growth in vitro; also: nearly all actives have a fitted effect of over 70% in size
Conditions: P. falciparum Dd2 in RBCs, SYBR Green growth, 72 h; series mostly up to 28.7 µM; activity change, negative = inhibition: at the top concentration
Procedure, shortened: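 P. falciparum Dd2-infected red blood cells (2.5% hematocrit, 0.3% parasitemia) grown 72 h at 37 °C under 5% O2 with compounds in a titration, 29 uM to 0.5 nM final. Growth read as SYBR Green-1 fluorescence after ~16 h lysis; artesunate 300 nM as positive control.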
% is scaled to controls: 0 for no effect and ±100 for the full control effect; potency is read from the fitted curve at half-maximal effect.

Compound | activity change, negative = inhibition | Potency
Cc1oc2ccc(O)c(CN3CCCCCC3)c2c1C(=O)Nc1cccc(Cl)c1C | – | 0.842 µM (active)
CCC(=O)N(C1CCOCC1)C1CCN(Cc2cc(F)ccc2F)CC1 | 8.14% (inactive) | –
CC1CCN(C(=O)CSc2nnc3c(n2)[nH]c2ccc(F)cc23)CC1 | -11.3% (inactive) | –
O=C(NC1CCCN(c2cc(-c3ccccc3)[nH]n2)C1)c1cccc(Cl)c1 (centres undefined) | -27.5% (inactive) | –
COc1ccc(CNC(=O)C[C@@H]2CCNC[C@@H]2Cc2cc(-c3ccccc3)on2)cc1OC | 9.35% (inactive) | –
CCc1c(C)c2ccc(O)c(CN3CCN(c4ccccc4)CC3)c2oc1=O | – | 2.37 µM (active)
COc1ccc(C2C=C(c3ccc(Cl)cc3)Nc3nc(-c4ccc(Cl)cc4)nn32)cc1 (centres undefined) | – | 0.237 µM (active)
CCOC(=O)C1CCCN(C(=O)c2ccc3c(c2)N(Cc2ccccc2)C(=O)c2ccccc2S3(=O)=O)C1 (centres undefined) | – | 6.68 µM (active)
O=C(C1CCCC1)N1CCN(c2nnc3c(Cl)cccn23)CC1 | -1.29% (inactive) | –
COc1ccc(C(O)(CCC(C)C)C(CN2CCOCC2)c2ccccc2)cc1 (centres undefined) | – | 5.31 µM (active)
COc1cc(NC(=O)c2nnn(Cc3ccc(F)cc3)c2N)cc(OC)c1 | -13.8% (inactive) | –
Cc1ccsc1CN1CCC(C(=O)N2CCCCCCNC(=O)CC2)CC1 | -1.02% (inactive) | –
COc1cc(NC(=O)c2cc3c(Cl)nc4ccccc4c3s2)cc(OC)c1OC | – | 4.73 µM (active)
COc1ccc2nc(N3CCN(C(=O)c4ccc([N+](=O)[O-])o4)CC3)sc2c1 | – | 4.73 µM (active)
CCN1C(=O)c2cccc3c(S(=O)(=O)Nc4ccccc4)ccc1c23 | 37.8% (inactive) | –
Cc1ccc(-c2ccc(=O)n(CC(=O)Nc3ccc(C(C)C)cc3)n2)cc1 | 20.7% (inactive) | –
Cc1nnc([C@@H]2CC(F)(F)CN2C(=O)c2ccoc2C)o1 | 33.4% (inactive) | –
CC1=C[C@@H](CNCCN(C)C)[C@H](C(C)C)C[C@H]1Cc1nnc(C(C)(C)C)o1 | – | 15.3 µM (active)
COc1ccccc1NC(=O)N1CC(=O)Nc2sc3c(c2C1c1ccccc1)CCCC3 (centres undefined) | – | 15 µM (active)
COC(=O)c1cnn(-c2ccc(C(=O)Nc3cccc(C(C)=O)c3)cc2)c1N | 7.57% (inactive) | –
CC(=O)Oc1ccc2ccccc2c1C(NC(=O)C(C)C)c1cccc([N+](=O)[O-])c1 (centres undefined) | – | 16.8 µM (active)
O=C(c1ccccc1F)N1CCCCCC1c1nnc(-c2ccccc2)o1 (centres undefined) | -13.5% (inactive) | –
Cc1cccnc1Nc1nc(-c2ccccn2)cs1 | – | 0.473 µM (active)

Compound | activity change, negative = inhibition | Potency
COc1ccccc1CN1COc2ccc3c(oc(=O)c4ccccc43)c2C1 | – | 2.11 µM (active)
CC(C)C(=O)NC(c1ccc([N+](=O)[O-])cc1)c1c(O)ccc2ccccc12 (centres undefined) | – | 13.3 µM (active)
CC(C)(C)NC(=O)c1ccc(-c2nnc3ccc(NC(=O)C4CC4)cn23)cc1 | – | 9.44 µM (active)
CCOc1cc(CNCC(O)c2ccccc2)cc(Cl)c1OC (centres undefined) | – | 3.35 µM (active)
CCOC(=O)C1CCN(C(=O)CSc2nc(N)cc(=O)[nH]2)CC1 | 21.4% (inactive) | –
Cc1ccccc1CNC(=O)CC1C(=O)NCCN1Cc1c(F)cccc1Cl (centres undefined) | 2.91% (inactive) | –
CCCC(=O)NCCc1noc(-c2ccccc2)n1 | 30.7% (inactive) | –
COC(=O)c1ccc(NC(=O)CSc2nc3cc4ccccc4cc3[nH]2)cc1 | -17.5% (inactive) | –
Cc1ccc(NC(=O)N(Cc2ccc3c(c2)OCO3)Cc2cc3cc4c(cc3[nH]c2=O)OCCO4)cc1 | – | 6.68 µM (active)
Cc1ccc(-c2cc3c(=O)n(CCNC(=O)c4cc(F)ccc4F)ccn3n2)c(C)c1 | -1.76% (inactive) | –
C#CCN(C)C(=O)C[C@@H]1c2nc(NC(=O)c3ccc(OC)cc3)sc2C[C@@H]2[C@](C)(CO)[C@H](O)CC[C@]21C | – | 2.66 µM (active)
CCc1ccc(S(=O)(=O)c2nnn3c2nc(Nc2ccc(F)cc2)c2cc(Cl)ccc23)cc1 | – | 2.11 µM (active)
O=c1c2ccccc2c(C=Nc2cccc(S(=O)(=O)NC3=NCCCCC3)c2)c(O)n1Cc1ccccc1 | – | 13.3 µM (active)
CC(C)(C)Nc1nc(NC(C)(C)C)nc(-n2ccnc2)n1 | – | 4.73 µM (active)
O=c1c(NCCc2ccccc2)c(-c2ccccc2)c1=O | -27.2% (inactive) | –
Cc1nc(N2CCCC3(CN(C)C(=O)O3)C2)cc(-n2cccn2)n1 (centres undefined) | 31.3% (inactive) | –
Clc1ccc(-c2nc(N3CCOCC3)nc3ccccc23)cc1 | 7.5% (inactive) | –
Cc1ccc(S(=O)(=O)NC(=O)Nc2ccc(N(C)C)cc2)cc1 | – | 1.33 µM (active)
Nc1nonc1-n1nnc(C(=O)N/N=C/c2ccc(F)cc2)c1-c1ccc2c(c1)OCO2 | – | 0.335 µM (active)
CCN1CCN(Cc2ccc(NC(=O)c3cc(NC(=O)c4cncc(-c5ccc(C#N)cc5)c4)cc(OC)c3)cc2C(F)(F)F)CC1 | – | 0.596 µM (active)
CCCCc1c(C)c(C#N)c2nc3ccccc3n2c1Nc1c(C)n(C)n(-c2ccccc2)c1=O | – | 2.66 µM (active)
Cc1ccc(C)c(CN2C(=O)c3ccccc3S(=O)(=O)c3ccc(C(=O)N4CCCCCC4)cc32)c1 | -26.1% (inactive) | –
CCCCOc1cccc(C(=O)N(Cc2ccc(Br)o2)C2CCS(=O)(=O)C2)c1 (centres undefined) | 0% (inactive) | –

Compound | activity change, negative = inhibition | Potency
O=C(N[C@H]1C[C@H]2C(=O)NC[C@@H](CCC(=O)N3CCN(c4ccccc4)CC3)N2C1)C1CC1 | 57.6% (inactive) | –
COc1cc2c(cc1OC)CN(c1ccc3ccccc3n1)CC2 | -25.5% (inactive) | –
O=C(NCc1ccc(N2CCCC2)cc1)C1CCCN(c2cnn(Cc3ccccc3)c(=O)c2)C1 (centres undefined) | – | 10.6 µM (active)
COc1ccc(C(=O)N2CCN(C(=O)C3CCCCC3)C[C@@H]2C(=O)N[C@H]2CCCNC2=O)cc1 | 68.6% (inactive) | –
COc1ccc(O)c(-c2cc(-c3cccs3)[nH]n2)c1 | 312% (inactive) | –
CCN1CCN(c2cc(C)c3cc(NC(=O)c4cc(OC)cc(OC)c4)ccc3n2)CC1 | – | 3.35 µM (active)
Cc1cccc2cc(CN(Cc3ccco3)C(c3nnnn3CCc3ccccc3)C(C)C)c(=O)[nH]c12 (centres undefined) | – | 10.6 µM (active)
O=c1[nH]c(N2CCOCC2)nc2c1CCN(Cc1ccc(Cl)cc1F)CC2 | – | 3.35 µM (active)
CCOc1ccccc1C(=O)N1CCN(C2CCN(C)C2=O)CC1 (centres undefined) | 31.5% (inactive) | –
COc1cccc(NC(=O)c2sc3nc(C)c(C(=O)Nc4ccc(C)cc4C)c(-c4cccs4)c3c2N)c1 | – | 5.96 µM (active)
CCOC(=O)N1CCc2c(sc3c2c(=O)n(Cc2ccccc2)c(=O)n3Cc2ccccc2Cl)C1 | – | 4.73 µM (active)
ClC(Cl)(Cl)c1nc2ccccc2n2nncc12 | – | 2.11 µM (active)
O=C(O)/C=C/c1cccc(NC(=O)c2ccc(Cl)cc2)c1 | 26.1% (inactive) | –
Cc1ccc(Cn2c(C3CCN(C(=O)c4ccc(C(F)(F)F)cc4)CC3)n[nH]c2=O)cc1 | -20.9% (inactive) | –
CCOC(=O)c1[nH]c(C)c(CCC(=O)N2CCN(c3cccc(C)c3C)CC2)c1C | – | 1.33 µM (active)
COc1ccc(-n2nc(C)c([C@@H]3C=C[C@@H](NCc4ccc(F)cc4)C3)c2C)cc1 | – | 1.37 µM (active)
O=C(Nc1ccc(Cl)cc1)N1CCn2c(nn(-c3ccc([N+](=O)[O-])cc3)c2=O)C1 | 26.1% (inactive) | –
COc1ccc(-c2noc([C@@H]3CCCN3C(=O)Cc3ccccc3Cl)n2)cc1 | -6.35% (inactive) | –
CC(=O)Nc1cccc(C(=O)N2CCC3(CC2)N=C(c2ccc(C)cc2)NO3)c1 | – | 0.842 µM (active)
O=C(NC(c1ccc(Cl)cc1)c1cc(Cl)c2cccnc2c1O)c1cccnc1 (centres undefined) | – | 5.96 µM (active)
COc1ccc(-n2nc(C3CCCN(C(=O)Nc4ccccc4)C3)[nH]c2=O)cc1 (centres undefined) | 0% (inactive) | –
O=C1NC2(CCN(Cc3ccc(C(F)(F)F)cc3)CC2)COc2ccccc21 | – | 8.41 µM (active)
O=C1COc2ccc(-c3ccsc3)nc2CN1 | 40.8% [at 57.5 µM] (inactive) | –

Compound | activity change, negative = inhibition | Potency
O=c1[nH]c(C2CCCN(Cc3ccc(F)cc3)C2)nn1-c1ccc(Cl)cc1 (centres undefined) | -21.6% (inactive) | –
COc1ccc(Cn2c(C3CCN(C(=O)Cc4ccc(F)cc4)CC3)n[nH]c2=O)cc1 | -12.2% (inactive) | –
COc1ccc(-c2ncc3c(n2)OCCN(Cc2ccccc2)C3=O)cc1 | -13.6% [at 43.1 µM] (inactive) | –
Cc1cc(Nc2ccc(C)c(C)c2)n2nc(C)nc2n1 | – | 4.73 µM (active)
CCC(C)NC(=O)C1CCC(CNS(=O)(=O)c2cccc3nsnc23)CC1 (centres undefined) | 27.7% (inactive) | –
COC(=O)c1cc(C(=O)c2ccc(Cl)cc2Cl)cn1C | – | 13.3 µM (active)
Cc1ccc(-c2noc(CCC(=O)Nc3ccc(C)cn3)n2)cc1 | 16.8% (inactive) | –
CC(NCc1ccccc1)c1ccccc1O (centres undefined) | – | 5.31 µM (active)
CCC(C)NC(=O)c1ccccc1NC(=O)C1COc2ccccc2O1 (centres undefined) | – | 10.6 µM (active)
COc1cccc(CCC(=O)NC2CCN(C(=O)c3cc4c(=O)[nH]c(C)cn4n3)CC2)c1 | -16.4% (inactive) | –
COc1ccc(C(=O)Nc2cc(-c3nc4ccccc4s3)ccc2OC)cc1 | 21.4% (inactive) | –
Cc1nc(-c2c3n(c(=O)n(Cc4ccc(OC(F)(F)F)cc4)c2=O)CCCCC3)no1 | -10.2% (inactive) | –
CC(C)N(Cc1nc2ccccc2[nH]1)C(C)C | -3.28% (inactive) | –
Cc1sc(NC(=O)c2ccco2)c(C(c2cccnc2)N2CCC(C)CC2)c1C (centres undefined) | – | 5.31 µM (active)
COc1ccc(C(=O)Nc2nc3c(s2)C[C@@H]2[C@](C)(CO)[C@H](O)CC[C@@]2(C)[C@@H]3CC(=O)NCc2ccco2)cc1 | – | 2.66 µM (active)
O=C(CCS(=O)(=O)c1cc(Br)cc2c1N(C(=O)C1CC1)CC2)Nc1ccc(C(F)(F)F)cc1 | – | 1.33 µM (active)
CC(C)=NOC(=O)c1c(C)noc1-c1snnc1C | – | 6.68 µM (active)
COc1ccc(C(=O)N2CCCC(O)(CN3CCCC3)C2)cc1Cl (centres undefined) | -13.3% (inactive) | –
COC(=O)c1cc(NC(=O)CC2C(=O)OCCN2Cc2ccccc2)cc(C(=O)OC)c1 (centres undefined) | 18.7% (inactive) | –
O=c1cc(Nc2ccc3c(c2)OCCO3)[nH]c(=O)n1C1CCCCC1 | -0.988% (inactive) | –
